Where “and” joins values, the source holds several entries; their conditions need not be identical. Identical values can stand only once. Results filed as inconclusive are left out. Some compounds were tested as several samples or in several runs, with calls that do not always agree. Calls of active or inactive are those of the source. Unless noted, calls follow the shape of the dose curve; as a rule, active = well fitted curve in the direction sought with a large enough effect in the repeat runs; inconclusive = weak or mixed curves; inactive = no such curve, though single readings can be large; an effect the other way counts as inactive or inconclusive.
Experiments:
[1] = qHTS assay to identify small molecule HDAC inhibitors (AID 1259364);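 also: wild-type HCT-116 cells with endogenous class I/II HDAC activity; top concentration of the series differs between compounds; nearly all actives have a fitted effect of over 45% in size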
Summary of the method: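 Read-out: luminescence of HDAC-Glo I/II reagent, 30 min RT, reflecting class I/II deacetylase activity in whole HCT-116 cells pre-exposed 2 h to DMSO-dissolved compounds.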

[2] = qHTS assay to identify small molecule HDAC inhibitors - cell viability counter screen (AID 1259365); also: series mostly up to about 92 µM; nearly all actives have a fitted effect of over 50% in size
Summary of the method: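 To flag cytotoxic hits, 1,500 wild-type HCT-116 cells per well, plated the day before, receive test compounds for 2hr at 37 C before CellTiter-Glo reagent and a luminescence read.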

[3] = qHTS assay to identify small molecule agonists of the sonic hedgehog signaling (Shh) pathway - cell viability counter screen (AID 1259366); also: nearly all actives have a fitted effect of over 50% in size; also: potency is read from the fitted curve at half-maximal effect
Summary of the method: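 Fluorescence from CellTiter-Fluor reports live cells in this counter screen. NIH/3T3-derived Gli1-Luc reporter cells receive test compounds for 24hr at 37C; reagent goes in at 23hr.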

[4] = qHTS assay to identify small molecule antagonists of the sonic hedgehog signaling (Shh) pathway - cell viability counter screen (AID 1259367); also: nearly all actives have a fitted effect of over 55% in size; also: potency is read from the fitted curve at half-maximal effect
Summary of the method: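 NIH/3T3-derived Gli1-Luc reporter cells (2,000 per well) rested 4 hr at 37 C, then received DMSO compounds plus conditioned medium. After 23 hr of treatment, CellTiter-Fluor was added for 1 hr at 37C and fluorescence read.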

[5] = qHTS assay to identify small molecule agonists of the sonic hedgehog signaling (Shh) pathway (AID 1259368; calls by dose curve;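 also: NIH/3T3-derived 3T3Gli1-Luc cells carrying a stable Gli1-driven firefly luciferase reporter; series mostly up to about 92 µM; nearly all actives have a fitted effect of over 15% in size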)
Summary of the method: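 A Gli1 transcriptional response element controlled firefly luciferase in 3T3Gli1-Luc cells. Compounds and a positive control were added 4 hr after plating, and cells were incubated a further 24 hr at 37 C before luminescence detection.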

[6] = qHTS assay to identify small molecule antagonists of the sonic hedgehog signaling (Shh) pathway (AID 1259369; calls by dose curve; also: nearly all actives have a fitted effect of over 45% in size; also: potency is read from the fitted curve at half-maximal effect)
Summary of the method: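 For antagonist detection, the reporter line received test compounds together with conditioned medium, incubated 24hr at 37 C, 5% CO2, then luminescence was recorded following 30min room-temperature luciferase reagent incubation.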

[7] = molecular target: Estrogen receptor beta (Homo sapiens) (UniProt Q92731); assay: qHTS assay to identify small molecule agonists of the estrogen receptor beta (ER-beta) signaling pathway (AID 1259377; active = well fitted activation curve with a large enough effect in the signal ratio in the repeat runs, not every such curve was filed as active; the % refers to the signal ratio)
Summary of the method: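 Screening used GripTite ER-beta-UAS-bla cells held in 2% charcoal-stripped FBS medium. After overnight (16 hr) compound incubation at 37C, beta-lactamase activity was detected with a FRET substrate by fluorescence.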

[8] = molecular target: Estrogen receptor beta (Homo sapiens) (UniProt Q92731); assay: qHTS assay to identify small molecule antagonists of the estrogen receptor beta (ER-beta) signaling pathway (AID 1259378; active = well fitted inhibition curve with a large enough effect in the signal ratio in the repeat runs, not every such curve was filed as active; the % refers to the signal ratio)
Summary of the method: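 ER-beta-UAS-bla HEK293T (GripTite) cells in 2% charcoal-stripped FBS medium were preincubated 6 hr at 37C, dosed with compound, then stimulated with 1 nM E2 (final) for 16 hr; beta-lactamase reporter read by B/G FRET fluorescence after 2 hr substrate loading.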

[9] = qHTS assay to identify small molecule agonists of the androgen receptor (AR) signaling pathway in the presence of an antagonist - cell viability counter screen (AID 1259379);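 also: MDA-kb2 human breast cancer cells carrying an MMTV luciferase reporter; series mostly up to about 92 µM; nearly all actives have a fitted effect of over 25% in size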
Summary of the method: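 Seed MDA-kb2 at 3,000 cells/well; incubate 5 hr, 37C, 0% CO2. Add nilutamide to 3.0uM final, then pin compounds at 15 concentrations. Incubate 16 hr. Add CellTiter-Fluor at 15 hr, read fluorescence after 1 hr.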

[10] = qHTS assay to identify small molecule agonists of the estrogen receptor beta (ER-beta) signaling pathway - cell viability counter screen (AID 1259380); also: nearly all actives have a fitted effect of over 30% in size
Summary of the method: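 CellTiter-Glo read, 30 min RT, same wells as bla assay; cells ER-beta-UAS-bla HEK293T; 16 hr compound, 37C; medium 2% charcoal-stripped FBS.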

[11] = qHTS assay to identify small molecule antagonists of the estrogen receptor beta (ER-beta) signaling pathway - cell viability counter screen (AID 1259382); also: series mostly up to about 92 µM; nearly all actives have a fitted effect of over 55% in size
Summary of the method: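 In this multiplexed counter screen, cells were seeded at 2,000 per well in medium with 2% charcoal-stripped FBS and incubated 6 hr before compound and 1nM final E2 were added. Sixteen hours later, ATP-based luminescence reported viability.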

[12] = molecular target: Estrogen receptor (Homo sapiens) (UniProt P03372); assay: qHTS assay to identify small molecule agonists of the estrogen receptor alpha (ER-alpha) signaling pathway in the presence of an antagonist (AID 1259383; calls by dose curve; also: top concentration of the series differs between compounds; nearly all actives have a fitted effect of over 15% in size)
Summary of the method: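 Stably transfected VM7Luc4E2 reporter cells, kept 5 days in charcoal-stripped serum, received ICI-182,780 at 10.0nM final before compound addition. Following 22hr incubation at 37C and 5% CO2, luciferase signal was read by luminescence.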

[13] = qHTS assay to identify small molecule agonists or antagonists of the thyroid stimulating hormone receptor (TSHR) signaling pathway - wild type cell line counter screen (AID 1259384; calls by dose curve)
Summary of the method: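 Wild-type HEK293 cells were plated 18 h at 37 C/5% CO2, pin-dosed with compound plus Ro20-1724 medium, held 30 min at room temperature, then given cAMP-d2 and anti-cAMP-cryptate; fluorescence was read after 1 h. Fifteen concentrations, triplicate.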

[14] = molecular target: Thyrotropin receptor (Homo sapiens) (UniProt P16473); assay: qHTS assay to identify small molecule antagonists of the thyroid stimulating hormone receptor (TSHR) signaling pathway (AID 1259385; calls by dose curve; also: nearly all actives have a fitted effect of over 20% in size)
Summary of the method: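 TSHR-HEK293 cells were plated and held 18 h at 37C/5% CO2, then given compound plus Ro20-1724 and stimulated with TSH at 1.5 ng/mL final. After 30 min at room temperature, cAMP was detected with cAMP-d2/anti-cAMP-cryptate (1 h) by fluorescence.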

[15] = qHTS assay to identify small molecule agonists of the estrogen receptor alpha (ER-alpha) signaling pathway in the presence of an antagonist - cell viability counter screen (AID 1259386);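 also: series mostly up to about 92 µM; cells exposed to compounds for 22 h at 37 °C before the viability read; nearly all actives have a fitted effect of over 30% in size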
Summary of the method: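 Viability counter screen using VM7Luc4E2 (full-length ER-alpha, four ERE-luciferase). The cells were treated with compounds alongside ICI-182,780 10.0nM for 22hr, and live-cell protease fluorescence was quantified with CellTiter-Fluor.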

[16] = molecular target: Progesterone receptor (Homo sapiens) (UniProt P06401); assay: qHTS assay to identify small molecule agonists of the progesterone receptor (PR) signaling pathway (AID 1346784; calls by dose curve; also: nearly all actives have a fitted effect of over 30% in size)
Summary of the method: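 Seed PR-UAS-bla HEK 293T cells (2% charcoal-stripped FBS), incubate 6 hr at 37C; add compounds in DMSO, 16 hr at 37C; add LiveBLAzer B/G substrate, 2 hr RT; read fluorescence intensity.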

[17] = molecular target: Progesterone receptor (Homo sapiens) (UniProt P06401); assay: qHTS assay to identify small molecule antagonists of the progesterone receptor (PR) signaling pathway (AID 1346795; active = well fitted inhibition curve with a large enough effect in the signal ratio in the repeat runs, not every such curve was filed as active; the % refers to the signal ratio)
Summary of the method: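 Screening used a GripTite HEK293T line with PR-responsive UAS-beta-lactamase. Cells were challenged with compound in the presence of 1 nM R5020 final for 16 hr at 37C; B/G FRET substrate, 2 hr room temperature, fluorescence.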

[18] = qHTS assay to identify small molecule antagonists of the progesterone receptor (PR) signaling pathway - cell viability counter screen (AID 1346798); also: series mostly up to about 92 µM; nearly all actives have a fitted effect of over 50% in size
Summary of the method: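 Measures cytotoxicity in parallel with the PR antagonist reporter read: HEK293T PR-UAS-bla cells get compound and R5020 for 16 hr, and remaining viable cells are quantified by CellTiter-Glo luminescence.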

[19] = qHTS assay to identify small molecule phospholipidosis (PLD) inducers (AID 1259344; active = well fitted curve in the direction sought with a large enough effect; an effect the other way counts as inactive or inconclusive)
Summary of the method: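 HepG2 cells on collagen I, attached 4 h at 37 C, were co-treated with compound and LipidTOX Red dye for 24 h at 37 C, then fixed with paraformaldehyde plus Hoechst 33342 and imaged by high-content microscopy for phospholipid accumulation.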

[20] = molecular target: Androgen receptor (Homo sapiens) (UniProt P10275); assay: qHTS assay to identify small molecule agonists of the androgen receptor (AR) signaling pathway in the presence of an antagonist (AID 1259381; calls by dose curve; also: nearly all actives have a fitted effect of over 15% in size)
Summary of the method: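 Test compounds at 15 concentrations were incubated for 16hr with MDA-kb2 reporter cells in presence of 3.0uM nilutamide (final). Signal: ONE-Glo luciferase luminescence.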

Measured: Potency

Estrogen receptor beta (Homo sapiens), sequence (Q92731 whole entry, looked up): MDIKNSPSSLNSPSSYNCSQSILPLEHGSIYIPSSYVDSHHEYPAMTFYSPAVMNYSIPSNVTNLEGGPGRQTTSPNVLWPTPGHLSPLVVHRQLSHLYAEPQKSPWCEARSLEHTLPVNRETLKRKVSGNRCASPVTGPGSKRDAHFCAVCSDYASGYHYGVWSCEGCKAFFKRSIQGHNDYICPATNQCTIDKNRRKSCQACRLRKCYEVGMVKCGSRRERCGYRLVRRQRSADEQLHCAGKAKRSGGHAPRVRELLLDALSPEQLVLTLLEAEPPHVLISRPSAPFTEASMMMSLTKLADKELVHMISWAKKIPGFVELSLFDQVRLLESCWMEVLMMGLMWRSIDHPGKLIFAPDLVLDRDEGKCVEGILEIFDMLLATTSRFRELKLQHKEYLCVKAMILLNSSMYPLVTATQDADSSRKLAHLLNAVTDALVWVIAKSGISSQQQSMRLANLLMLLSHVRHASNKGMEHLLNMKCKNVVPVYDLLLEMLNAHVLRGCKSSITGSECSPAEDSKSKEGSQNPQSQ
Thyrotropin receptor (Homo sapiens), sequence (P16473 whole entry, looked up): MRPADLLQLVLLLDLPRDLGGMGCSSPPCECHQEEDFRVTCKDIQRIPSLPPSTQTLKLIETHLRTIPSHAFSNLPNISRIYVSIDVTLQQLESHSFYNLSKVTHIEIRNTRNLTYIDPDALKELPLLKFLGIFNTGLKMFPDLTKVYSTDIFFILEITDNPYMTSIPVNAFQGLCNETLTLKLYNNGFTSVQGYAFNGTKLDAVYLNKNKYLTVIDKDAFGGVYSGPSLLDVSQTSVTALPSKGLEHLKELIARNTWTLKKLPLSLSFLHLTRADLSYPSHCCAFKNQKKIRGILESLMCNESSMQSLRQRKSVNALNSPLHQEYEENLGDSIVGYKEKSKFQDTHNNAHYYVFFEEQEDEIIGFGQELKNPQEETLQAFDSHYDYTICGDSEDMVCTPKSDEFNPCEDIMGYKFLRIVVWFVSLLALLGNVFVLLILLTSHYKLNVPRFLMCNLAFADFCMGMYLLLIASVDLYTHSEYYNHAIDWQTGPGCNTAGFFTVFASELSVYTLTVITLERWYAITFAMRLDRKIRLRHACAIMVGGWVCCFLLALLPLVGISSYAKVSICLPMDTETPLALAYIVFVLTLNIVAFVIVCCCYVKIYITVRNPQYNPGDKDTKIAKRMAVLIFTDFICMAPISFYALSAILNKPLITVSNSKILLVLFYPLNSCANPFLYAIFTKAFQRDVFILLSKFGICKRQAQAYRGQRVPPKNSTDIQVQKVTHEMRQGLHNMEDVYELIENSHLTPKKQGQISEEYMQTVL
Estrogen receptor (Homo sapiens), sequence (P03372 whole entry, looked up): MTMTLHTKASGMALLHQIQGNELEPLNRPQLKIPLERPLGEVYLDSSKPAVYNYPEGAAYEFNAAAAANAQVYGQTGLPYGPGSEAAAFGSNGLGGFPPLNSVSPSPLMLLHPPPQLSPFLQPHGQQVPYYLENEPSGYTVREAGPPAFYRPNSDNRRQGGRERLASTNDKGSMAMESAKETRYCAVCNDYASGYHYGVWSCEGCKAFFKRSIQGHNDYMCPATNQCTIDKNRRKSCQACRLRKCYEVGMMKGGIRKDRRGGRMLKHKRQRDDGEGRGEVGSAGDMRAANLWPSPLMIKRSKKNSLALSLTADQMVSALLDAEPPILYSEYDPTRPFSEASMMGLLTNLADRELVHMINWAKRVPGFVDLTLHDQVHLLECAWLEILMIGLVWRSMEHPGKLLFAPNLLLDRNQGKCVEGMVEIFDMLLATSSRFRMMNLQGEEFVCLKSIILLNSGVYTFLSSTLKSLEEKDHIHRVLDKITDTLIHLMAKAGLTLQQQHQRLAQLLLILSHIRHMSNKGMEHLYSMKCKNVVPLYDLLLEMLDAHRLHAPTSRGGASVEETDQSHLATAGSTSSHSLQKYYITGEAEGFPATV
Progesterone receptor (Homo sapiens), sequence (P06401 whole entry, looked up): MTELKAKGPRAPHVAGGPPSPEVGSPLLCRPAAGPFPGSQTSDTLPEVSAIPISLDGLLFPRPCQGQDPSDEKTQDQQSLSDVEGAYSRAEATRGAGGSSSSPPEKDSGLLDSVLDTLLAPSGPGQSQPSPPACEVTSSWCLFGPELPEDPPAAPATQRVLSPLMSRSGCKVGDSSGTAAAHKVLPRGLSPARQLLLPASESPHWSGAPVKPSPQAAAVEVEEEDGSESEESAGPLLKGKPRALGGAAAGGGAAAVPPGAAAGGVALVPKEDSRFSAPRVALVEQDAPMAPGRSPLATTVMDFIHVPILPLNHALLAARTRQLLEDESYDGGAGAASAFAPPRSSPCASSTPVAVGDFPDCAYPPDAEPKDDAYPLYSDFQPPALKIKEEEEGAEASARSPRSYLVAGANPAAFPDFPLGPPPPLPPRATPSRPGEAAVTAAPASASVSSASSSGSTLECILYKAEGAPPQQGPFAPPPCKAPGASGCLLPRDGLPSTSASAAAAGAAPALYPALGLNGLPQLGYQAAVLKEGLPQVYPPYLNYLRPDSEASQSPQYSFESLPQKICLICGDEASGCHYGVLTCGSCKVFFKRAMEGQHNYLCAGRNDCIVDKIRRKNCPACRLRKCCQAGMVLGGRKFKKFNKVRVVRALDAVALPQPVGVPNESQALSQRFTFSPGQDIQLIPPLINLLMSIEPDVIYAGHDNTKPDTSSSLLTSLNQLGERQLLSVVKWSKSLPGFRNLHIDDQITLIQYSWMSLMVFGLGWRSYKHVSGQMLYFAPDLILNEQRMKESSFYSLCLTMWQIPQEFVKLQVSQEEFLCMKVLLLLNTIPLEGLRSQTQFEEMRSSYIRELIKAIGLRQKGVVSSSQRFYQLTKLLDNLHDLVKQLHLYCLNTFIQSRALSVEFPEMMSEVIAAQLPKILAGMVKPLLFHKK
Androgen receptor (Homo sapiens), sequence (P10275 whole entry, looked up): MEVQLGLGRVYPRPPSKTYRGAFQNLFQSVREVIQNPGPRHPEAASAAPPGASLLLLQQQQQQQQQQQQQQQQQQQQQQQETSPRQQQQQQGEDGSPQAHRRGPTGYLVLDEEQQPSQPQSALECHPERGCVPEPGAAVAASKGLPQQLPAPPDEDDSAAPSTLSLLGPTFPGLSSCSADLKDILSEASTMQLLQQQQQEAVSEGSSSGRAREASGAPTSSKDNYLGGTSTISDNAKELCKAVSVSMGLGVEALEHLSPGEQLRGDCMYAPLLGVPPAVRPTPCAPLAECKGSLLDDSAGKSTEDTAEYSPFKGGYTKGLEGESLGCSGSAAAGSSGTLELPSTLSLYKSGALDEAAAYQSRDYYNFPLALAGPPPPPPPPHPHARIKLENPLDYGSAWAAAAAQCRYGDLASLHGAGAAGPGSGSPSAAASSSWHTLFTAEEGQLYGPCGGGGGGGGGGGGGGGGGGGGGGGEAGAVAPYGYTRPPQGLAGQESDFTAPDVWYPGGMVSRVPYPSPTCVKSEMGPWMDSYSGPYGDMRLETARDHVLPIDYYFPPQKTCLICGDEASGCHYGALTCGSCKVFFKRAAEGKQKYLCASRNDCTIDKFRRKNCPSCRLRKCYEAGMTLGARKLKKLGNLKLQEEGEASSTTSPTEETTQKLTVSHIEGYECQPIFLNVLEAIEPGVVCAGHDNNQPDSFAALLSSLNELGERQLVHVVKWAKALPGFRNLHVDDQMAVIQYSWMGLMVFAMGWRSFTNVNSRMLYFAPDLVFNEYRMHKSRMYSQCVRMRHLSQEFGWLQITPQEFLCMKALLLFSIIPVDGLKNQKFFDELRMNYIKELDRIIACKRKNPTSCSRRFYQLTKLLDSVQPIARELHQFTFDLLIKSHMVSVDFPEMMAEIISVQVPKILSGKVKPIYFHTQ

CC(C)C1(C)N=C(c2nc3ccccc3cc2C(=O)O)NC1=O (stereo unspecified)
not listed: [19] | [20]
inactive: all other assays above

Cc1ccccc1O
not listed: [19] | [20]
inactive: all other assays above

CCCCCOC(=O)c1ccccc1C(=O)OCCCCC
not listed: [17] | [19] | [20]
inactive: all other assays above

CC(Br)C(=O)O (stereo unspecified)
not listed: [18] | [19] | [20]
inactive: all other assays above

O=C(NC(=O)c1c(F)cccc1F)Nc1cc(Cl)c(OC(F)(F)C(F)C(F)(F)F)cc1Cl (stereo unspecified)
not listed: [13] | [17]
inactive: all other assays above

C[C@]12CC[C@H]3[C@@H](CC[C@@]45O[C@@H]4C(O)=C(C#N)C[C@]35C)[C@@H]1CC[C@@H]2O
active: [6] 27.3 µM and 13.3 µM
not listed: [7] | [12] | [17] | [20]
inactive: all other assays above

O=[N+]([O-])c1ccc([As](=O)(O)O)cc1
not listed: [7] | [8] | [20]
inactive: all other assays above

COc1ccc2c3c1O[C@H]1[C@@H](O)C=C[C@H]4[C@@H](C2)N(C)CC[C@@]341
active: [6] 2.69 µM
21.3 µM (active) and inactive: [3]
26.9 µM (active) and inactive: [4]
not listed: [2] | [7] | [8] | [18] | [20]
inactive: all other assays above
